{
  "source": "PubChem BioAssay (EPA / NIEHS)",
  "note": "Activity calls are given as the source filed them. Rule for the calls: active = hit-call score of the fitted dose curve at least 0.9, where 1 is the maximum; inactive = score below 0.9.",
  "data": [
    {"assay": "APR_HepG2_StressKinase_1hr: Apredica 1-hour HepG2 Assay for Stress Kinase (AID 2282906)", "details": "HepG2 stress kinase (phospho-c-Jun) imaging, actives raise or lower the signal", "procedure": "APR_HepG2_1hr is a cell-based, multiplexed-readout assay that uses HepG2, a human liver cell line, with measurements taken at 1 hour after chemical dosing in a 384-well plate.APR_HepG2_StressKinase_1hr is one of 10 assay component(s) measured or calculated from the APR_HepG2_1hr assay. It is designed to make measurements of enzyme activity, a form of enzyme reporter, as detected with fluorescence intensity signals by HCS Fluorescent Imaging technology.Data from the assay component APR_HepG2_StressKinase_1hr was analyzed into 1 assay endpoint. This assay endpoint, APR_HepG2_StressKinase_1hr, was analyzed with bidirectional fitting relative to DMSO as the negative control and baseline of activity. Using a type of enzyme reporter, measures of protein for gain or loss-of-signal activity can be used to understand the signaling at the pathway-level as they relate to the gene . Furthermore, this assay endpoint can be referred to as a primary readout, because this assay has produced multiple assay endpoints where this one serves a signaling function. To generalize the intended target to other relatable targets, this assay endpoint is annotated to the cell cycle intended target family, where the subfamily is stress response.\nCells were treated with dimethyl sulfoxide (DMSO) as a solvent control at a final concentration of 0.5% v/v or with compounds in DMSO with a resulting final DMSO concentration of 0.5% v/v. Compound treatment was done at concentrations of 0.39, 0.78, 1.56, 3.12, 6.24, 12.5, 25, 50, 100, and 200 uM in duplicate on each plate. Cells were treated with compounds for 1, 24, or 72 hr. Carbonyl […] m-chloro-phenylhydrazone (CCCP) and taxol were used as positive controls for mitochondrial function and cytoskeletal stability, respectively; DMSO served as the negative control for this experiment. Cells were fixed by the direct addition of 50 uL formaldehyde in Hank's Balanced Salt Solution (HBSS) to a final concentration of 3.7%. After incubation in the fixation medium for 30 min at room temperature (293-298 K), cells were rinsed twice with HBSS and treated with cell permeabilization buffer (16 uL of 0.5% Triton X-100) for 10 min at room temperature (293-298 K) before labeling. For mitochondrial membrane potential and mitochondrial measurements, pre-fixed cells were incubated with 50 uL of MitoTracker Red CMXRos (Invitrogen) at a concentration of 250 nM for 30 min before fixation. In the remaining cases, post-fixed cells were labeled by incubation with a multiplexed mixture of primary antibodies in HBSS for 60 min at room temperature (293-298 K) to detect immunoreactivity of c-Jun (1:500), phospho-histone H3 (1:100), phospho-histone H2A.x (1:200), p53 (1:400), alpha-tubulin (1:200) and Hoechst 33342 (2 ug/mL). Cells were labeled for multiplexed imaging on two separate plates: a) Hoechst 33342, MitoTracker Red, phospho-histone H3, and alpha-tubulin, and b) Hoechst 33342, phospho-histone H2A.x, and c-Jun. A final rinse with HBSS (50 uL) was performed before analysis. The primary and secondary antibodies for the proteins were phospho-histone H3 (rabbit anti-phospho-histone H3 and FITC-donkey anti-rabbit IgG), phospho-histone H2A.x (mouse anti-phospho-histone H2A.x and FITC-donkey anti-mouse IgG), c-Jun (rabbit anti-phospho-c-Jun and Cy3-donkey anti-rabbit IgG), p53 (sheep anti-p53 and Cy5-donkey anti-sheep IgG), alpha-tubulin (mouse anti-alpha-tubulin and Cy5-donkey anti-mouse IgG). These antibodies are available as the CellCiphr HepG2 assay kit (Millipore).Digital images of each well were captured using a Cellomics ArrayScan VTI (Thermo Scientific Cellomics) (0.8 NA objective, 0.63x optical coupler, and XF-93 filter set) at 20x magnification. The images were acquired using the autofocus feature of the ArrayScan instrument, which entails the following steps. First, the camera focuses on channel 1 (Hoechst 33342), where nuclei are identified. Second, a Z offset of 1 um is used for capturing mitochondria (MitoTracker Red). […]", "values": [
      {"smiles": "CCC(O)=C1C(=O)CC(C(=O)O)CC1=O", "note": "(stereo not given)", "outcome": "inactive"},
      {"smiles": "CCCN(CCC)C(=O)SCC", "outcome": "inactive"},
      {"smiles": "CCCCCOC(=O)COc1cc(N2C(=O)C3=C(CCCC3)C2=O)c(F)cc1Cl", "AC50": "87.4 µM (active)"},
      {"smiles": "COC(=O)c1cccc(C)c1S(=O)(=O)NC(=O)Nc1nc(OCC(F)(F)F)nc(N(C)C)n1", "outcome": "inactive"},
      {"smiles": "O=C(O)C1(C(=O)Nc2ccc(Cl)cc2Cl)CC1", "outcome": "inactive"},
      {"smiles": "O=C(Nc1ccc([N+](=O)[O-])cc1Cl)c1cc(Cl)ccc1O", "AC50": "0.364 µM (active)"},
      {"smiles": "CCOC(=O)C(C)Oc1ccc(Oc2nc3ccc(Cl)cc3o2)cc1", "note": "(stereo not given)", "outcome": "inactive"},
      {"smiles": "CCCCOC(=O)C(C)Oc1ccc(Oc2ccc(C(F)(F)F)cn2)cc1", "note": "(stereo not given)", "outcome": "inactive"},
      {"smiles": "CCOC(=O)C(C)Oc1ccc(Oc2cnc3cc(Cl)ccc3n2)cc1", "note": "(stereo not given)", "outcome": "inactive"},
      {"smiles": "CC(C)(C)[C@@H](O)[C@@H](Cc1ccc(Cl)cc1)n1cncn1", "outcome": "inactive"},
      {"smiles": "c1ccc(Nc2ccccc2)cc1", "outcome": "inactive"},
      {"smiles": "N#CSCSc1nc2ccccc2s1", "AC50": "33.3 µM (active)"},
      {"smiles": "COc1c(Cl)ccc(Cl)c1C(=O)O", "outcome": "inactive"},
      {"smiles": "CSC(=O)c1cccc2nnsc12", "outcome": "inactive"},
      {"smiles": "COC(=O)c1ccccc1S(=O)(=O)NC(=O)Nc1nc(OC(F)F)cc(OC(F)F)n1", "outcome": "inactive"},
      {"smiles": "Cc1nn(C)c(Oc2ccccc2)c1C=NOCc1ccc(C(=O)OC(C)(C)C)cc1", "outcome": "inactive"},
      {"smiles": "CCCCOCCOCCOCc1cc2c(cc1CCC)OCO2", "outcome": "inactive"},
      {"smiles": "CC(C)(c1ccc(O)cc1)c1ccc(O)cc1", "outcome": "inactive"},
      {"smiles": "COC(=O)c1ccc(CNS(C)(=O)=O)cc1S(=O)(=O)NC(=O)Nc1nc(OC)cc(OC)n1", "outcome": "inactive"},
      {"smiles": "CCCCCCC(C)OC(=O)COc1nc(F)c(Cl)c(N)c1Cl", "note": "(stereo not given)", "outcome": "inactive"},
      {"smiles": "CCCCC(CC)CN1C(=O)C2C3C=CC(C3)C2C1=O", "note": "(stereo not given)", "outcome": "inactive"},
      {"smiles": "CN(C)C(=O)Nc1ccc(Cl)c(Cl)c1", "outcome": "inactive"},
      {"smiles": "CC1(C)C(C=C(Cl)Cl)C1C(=O)OCc1cccc(Oc2ccccc2)c1", "note": "(stereo not given)", "outcome": "inactive"},
      {"smiles": "OB(O)O", "outcome": "inactive"},
      {"smiles": "COC(=O)c1ccc(I)cc1S(=O)(=O)NC(=O)Nc1nc(C)nc(OC)n1", "outcome": "inactive"},
      {"smiles": "CCOC(=O)NCCOc1ccc(Oc2ccccc2)cc1", "outcome": "inactive"},
      {"smiles": "COC(=O)c1ccccc1C(=O)O", "outcome": "inactive"},
      {"smiles": "COc1nc(C)nc(NC(=O)NS(=O)(=O)c2ccccc2OCCCl)n1", "outcome": "inactive"},
      {"smiles": "COC(=O)CSc1cc(N=c2sc(=O)n3n2CCCC3)c(F)cc1Cl", "outcome": "inactive"},
      {"smiles": "CCOC(=O)[C@H](C)Oc1ccc(Oc2nc3ccc(Cl)cc3o2)cc1", "outcome": "inactive"},
      {"smiles": "CCNc1nc(N)nc(Cl)n1", "outcome": "inactive"},
      {"smiles": "CCCCOC(=O)[C@@H](C)Oc1ccc(Oc2ccc(C(F)(F)F)cn2)cc1", "outcome": "inactive"},
      {"smiles": "S=C(S)NCCNC(=S)S.[Mn+2].[S-]C([S-])=NCCN=C([S-])[S-].[Zn+2]", "outcome": "inactive"},
      {"smiles": "COC(=O)c1c(Cl)nn(C)c1S(=O)(=O)NC(=O)Nc1nc(OC)cc(OC)n1", "outcome": "inactive"},
      {"smiles": "CCCN(CCC)c1c([N+](=O)[O-])cc(C(F)(F)F)c(N)c1[N+](=O)[O-]", "AC50": "75.8 µM (active)"},
      {"smiles": "CCC(C)OC(=O)N1CCCCC1CCO", "note": "(stereo not given)", "outcome": "inactive"},
      {"smiles": "C=CCOC(Cn1ccnc1)c1ccc(Cl)cc1Cl", "note": "(stereo not given)", "outcome": "inactive"},
      {"smiles": "CCSC(=O)N(CC(C)C)CC(C)C", "outcome": "inactive"},
      {"smiles": "Oc1ccc(C(c2ccc(O)cc2)C(Cl)(Cl)Cl)cc1", "AC50": "94.2 µM (active)"},
      {"smiles": "CCN(Cc1c(F)cccc1Cl)c1c([N+](=O)[O-])cc(C(F)(F)F)cc1[N+](=O)[O-]", "outcome": "inactive"}
    ]}
  ]
}
